Source: PubChem BioAssay (NCATS)
Results filed as inconclusive are left out. Active and inactive are the calls of the source. Unless noted, calls follow the shape of the full dose curve.

Columns and labels:
[1] = qHTS for Inhibitors of the Functional Ribonucleoprotein Complex (vRNP) of Lassa (LASV) Arenavirus: LASV Primary Screen - GLuc reporter signal (AID 1347082; calls by dose curve; tested in HEK293 reporter line; also: nearly all actives have a fitted effect of over 60% in size)
[2] = qHTS for Inhibitors of the Functional Ribonucleoprotein Complex (vRNP) of Lassa (LASV) Arenavirus: Viability assay - alamar blue signal for LASV Primary Screen (AID 1347083; calls by dose curve; tested in HEK293 reporter line; also: nearly all actives have a fitted effect of over 80% in size)
[3] = qHTS for Inhibitors of the Functional Ribonucleoprotein Complex (vRNP) of Lymphocytic Choriomeningitis Arenaviruses (LCMV): Viability assay - alamar blue signal for LCMV Primary Screen (AID 1347085; calls by dose curve; tested in HEK293 reporter line; also: nearly all actives have a fitted effect of over 80% in size)
[4] = biological target: Nucleoprotein (Lymphocytic choriomeningitis virus (strain Armstrong)) (UniProt P09992); experiment: qHTS for Inhibitors of the Functional Ribonucleoprotein Complex (vRNP) of Lymphocytic Choriomeningitis Arenaviruses (LCMV): LCMV Primary Screen - GLuc reporter signal (AID 1347086); also: nearly all actives have a fitted effect of over 70% in size
Chain of Nucleoprotein (Lymphocytic choriomeningitis virus (strain Armstrong)) (P09992 whole entry, looked up): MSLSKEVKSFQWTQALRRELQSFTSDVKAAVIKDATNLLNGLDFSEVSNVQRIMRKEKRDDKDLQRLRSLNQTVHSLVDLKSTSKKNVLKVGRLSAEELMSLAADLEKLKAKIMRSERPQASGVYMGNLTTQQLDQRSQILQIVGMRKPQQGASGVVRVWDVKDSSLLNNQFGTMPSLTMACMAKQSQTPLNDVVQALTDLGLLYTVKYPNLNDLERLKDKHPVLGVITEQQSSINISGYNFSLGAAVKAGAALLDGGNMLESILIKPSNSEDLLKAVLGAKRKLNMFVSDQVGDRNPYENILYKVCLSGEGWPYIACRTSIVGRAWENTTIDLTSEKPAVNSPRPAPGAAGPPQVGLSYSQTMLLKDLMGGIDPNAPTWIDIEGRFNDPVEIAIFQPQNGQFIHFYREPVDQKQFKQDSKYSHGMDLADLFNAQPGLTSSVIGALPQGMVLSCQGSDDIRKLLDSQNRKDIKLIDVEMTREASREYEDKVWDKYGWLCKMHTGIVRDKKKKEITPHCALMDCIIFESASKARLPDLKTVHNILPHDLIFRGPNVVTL
% is scaled to controls: 0 for no effect and ±100 for the full control effect.
Also: series mostly up to about 57 µM.

O=C(NCCO[N+](=O)[O-])c1cccnc1
inactive: Potency [1] | Potency [2] | Potency [3] | Potency [4]

Cc1ncc(CO)c(CN)c1O
inactive: Potency [1] | Potency [2] | Potency [3] | Potency [4]

COc1cc(/C=C/C(=O)O[C@H]2CC[C@]34C[C@]35CC[C@]3(C)[C@@H]([C@H](C)CCC=C(C)C)CC[C@@]3(C)[C@@H]5CC[C@H]4C2(C)C)ccc1O
inactive: Potency [1] | Potency [2] | Potency [3] | Potency [4]

CC(=O)OC(C)C[N+](C)(C)C (stereo not given)
inactive: Potency [1] | Potency [2] | Potency [3] | Potency [4]

CCOc1ccc(NS(=O)(=O)c2ccc(N)cc2)nn1
inactive: Potency [1] | Potency [2] | Potency [3] | Potency [4]

CCn1nc(C(=O)O)c(=O)c2cc3c(cc21)OCO3
inactive: Potency [1] | Potency [2] | Potency [3] | Potency [4]

CC1c2ccccc2CN1NC(=O)c1ccc(Cl)c(S(N)(=O)=O)c1 (stereo not given)
inactive: Potency [1] | Potency [2] | Potency [3] | Potency [4]

CCOC(=O)c1ccc(O)cc1
inactive: Potency [1] | Potency [2] | Potency [3] | Potency [4]

CCOC(=O)c1ccccc1O
inactive: Potency [1] | Potency [2] | Potency [3] | Potency [4]

CC(CC(C#N)(c1ccccc1)C(C)C)N(C)C (stereo not given)
inactive: Potency [1] | Potency [2] | Potency [3] | Potency [4]

CC[C@]12CCCN3CCc4c(n(c5ccccc45)[C@@](O)(C(=O)OC)C1)[C@@H]32
inactive: Potency [1] | Potency [2] | Potency [3] | Potency [4]

CC(C(=O)O)c1ccc(/C=C2\CCCCC2=O)cc1 (stereo not given)
inactive: Potency [1] | Potency [2] | Potency [3] | Potency [4]

CC(C)(C)C(=O)Oc1ccc(S(=O)(=O)Nc2ccccc2C(=O)NCC(=O)O)cc1
inactive: Potency [1] | Potency [2] | Potency [3] | Potency [4]

COc1cc(C)c(Cc2cnc(N)nc2N)cc1OC
inactive: Potency [1] | Potency [2] | Potency [3] | Potency [4]

CCOc1cc(CC(=O)N[C@@H](CC(C)C)c2ccccc2N2CCCCC2)ccc1C(=O)O
inactive: Potency [1] | Potency [2] | Potency [3] | Potency [4]

CCN1CCN(C(=O)N[C@@H](C(=O)N[C@@H]2C(=O)N3[C@@H]2SC(C)(C)[C@H]3C(=O)O)c2ccccc2)C(=O)C1=O
inactive: Potency [1] | Potency [2] | Potency [3] | Potency [4]

CC(=O)OCC(COC(C)=O)OC(C)=O
inactive: Potency [1] | Potency [2] | Potency [3] | Potency [4]

Cc1nnc(C(C)C)n1C1C[C@H]2CC[C@@H](C1)N2CC[C@H](NC(=O)C1CCC(F)(F)CC1)c1ccccc1 (stereo not given in full)
inactive: Potency [1] | Potency [2] | Potency [3] | Potency [4]

C[C@]12CCC(=O)C=C1CC[C@H]1[C@@H]3CC[C@](O)(C(=O)CO)[C@@]3(C)C[C@H](O)[C@@]12F
inactive: Potency [1] | Potency [2] | Potency [3] | Potency [4]

CC(=O)Nc1ccc(S(=O)(=O)Nc2cc(C)on2)cc1
inactive: Potency [1] | Potency [2] | Potency [3] | Potency [4]

N[C@@H](CCC(=O)N[C@@H](CS)C(=O)NCC(=O)O)C(=O)O
inactive: Potency [1] | Potency [2] | Potency [3] | Potency [4]

CN=C(NC#N)Nc1ccc(C2=NNC(=O)CC2C)cc1 (stereo not given)
inactive: Potency [1] | Potency [2] | Potency [3] | Potency [4]

Cc1cccc(C)c1NC(=O)CN1CCCCCC1
inactive: Potency [1] | Potency [2] | Potency [3] | Potency [4]

CC[N+](CC)(CCNC(=O)C(=O)NCC[N+](CC)(CC)Cc1ccccc1Cl)Cc1ccccc1Cl
inactive: Potency [1] | Potency [2] | Potency [3] | Potency [4]

O=C(CCN1CCC(c2ccccc2)C1)c1ccc2c(c1)OCCO2 (stereo not given)
inactive: Potency [1] | Potency [2] | Potency [3] | Potency [4]

C[C@@H]1CCC[C@H](C)N1
inactive: Potency [1] | Potency [2] | Potency [3] | Potency [4]

CC(C)(C)c1cc(C=O)cc(C(C)(C)C)c1O
inactive: Potency [1] | Potency [2] | Potency [3] | Potency [4]

C=CCn1c(=O)n([C@@H]2O[C@H](CO)[C@@H](O)[C@H]2O)c2nc(N)[nH]c(=O)c21
inactive: Potency [1] | Potency [2] | Potency [3] | Potency [4]

Cc1ccccc1N1CCN(CCc2nnc3n2CCCC3)CC1
inactive: Potency [1] | Potency [2] | Potency [3] | Potency [4]

COc1cc(-c2ccc(=O)[nH]n2)ccc1OC(F)F
inactive: Potency [1] | Potency [2] | Potency [3] | Potency [4]

CC(=O)CC/C=C(\C)CC/C=C(\C)CC/C=C(\C)CCC=C(C)C
inactive: Potency [1] | Potency [2] | Potency [3] | Potency [4]

CC1COc2c(N3CCN(C)CC3)c(F)cc3c(=O)c(C(=O)O)cn1c23 (stereo not given)
inactive: Potency [1] | Potency [2] | Potency [3] | Potency [4]

CC(=O)OC[C@H]1O[C@@H](OC(C)=O)[C@H](OC(C)=O)[C@@H]1OC(C)=O
inactive: Potency [1] | Potency [2] | Potency [3] | Potency [4]

Cc1cccc(C)c1NC(=O)CN(CC(=O)O)CC(=O)O
inactive: Potency [1] | Potency [2] | Potency [3] | Potency [4]

Nc1c[n+](N2CCOCC2)no1
inactive: Potency [1] | Potency [2] | Potency [3] | Potency [4]

O=C(O)c1ccccc1S
inactive: Potency [1] | Potency [2] | Potency [3] | Potency [4]

CC(C)(Sc1cc(C(C)(C)C)c(O)c(C(C)(C)C)c1)Sc1cc(C(C)(C)C)c(O)c(C(C)(C)C)c1
inactive: Potency [1] | Potency [2] | Potency [3] | Potency [4]

NC(N)=NS(=O)(=O)c1ccc(N)cc1
inactive: Potency [1] | Potency [2] | Potency [3] | Potency [4]

COC(=O)CCCCC(CCSS/C(CCO)=C(\C)N(C=O)Cc1cnc(C)nc1N)SC(C)=O (stereo not given)
inactive: Potency [1] | Potency [2] | Potency [3] | Potency [4]

CC(C)=CCC[C@@](C)(O)[C@H]1CC=C(C)CC1
inactive: Potency [1] | Potency [2] | Potency [3] | Potency [4]

Cc1ccc(C(C)C)c(O)c1
inactive: Potency [1] | Potency [2] | Potency [3] | Potency [4]

OC[C@@H](O)[C@@H](O[C@@H]1O[C@H](CO)[C@H](O)[C@H](O)[C@H]1O)[C@H](O)[C@@H](O)CO
inactive: Potency [1] | Potency [2] | Potency [3] | Potency [4]

CC(C(=O)O)c1ccc2c(c1)[nH]c1ccc(Cl)cc12 (stereo not given)
inactive: Potency [1] | Potency [2] | Potency [3] | Potency [4]

CCN(CC)S(=O)(=O)c1ccc(C(=O)O)cc1
inactive: Potency [1] | Potency [2] | Potency [3] | Potency [4]

NCCc1ccn[nH]1
inactive: Potency [1] | Potency [2] | Potency [3] | Potency [4]

CC1CCc2c(N3CCC(O)CC3)c(F)cc3c(=O)c(C(=O)O)cn1c23 (stereo not given)
inactive: Potency [1] | Potency [2] | Potency [3] | Potency [4]

COc1cc2c(Nc3ccc(Br)cc3F)ncnc2cc1OCC1CCN(C)CC1
inactive: Potency [1] | Potency [2] | Potency [3] | Potency [4]

CC(O)CN(CCN(CC(C)O)CC(C)O)CC(C)O (stereo not given)
inactive: Potency [1] | Potency [2] | Potency [3] | Potency [4]

CCN(CC)CCOC(=O)c1ccc(N)cc1
inactive: Potency [1] | Potency [2] | Potency [3] | Potency [4]

CC(CCc1ccccc1)NCC(O)c1ccc(O)c(C(N)=O)c1 (stereo not given)
inactive: Potency [1] | Potency [2] | Potency [3] | Potency [4]

CCc1cc(C(N)=S)ccn1
inactive: Potency [1] | Potency [2] | Potency [3] | Potency [4]

CCN(CC)CC(=O)Oc1ccc(NC(C)=O)cc1
inactive: Potency [1] | Potency [2] | Potency [3] | Potency [4]

CC(C)=CCC1C(=O)N(c2ccccc2)N(c2ccccc2)C1=O
inactive: Potency [1] | Potency [2] | Potency [3] | Potency [4]

Nc1ccc(S(=O)(=O)NC(=O)c2ccccc2)cc1
inactive: Potency [1] | Potency [2] | Potency [3] | Potency [4]

N=C(N)N1CCc2ccccc2C1
inactive: activity change, negative = inhibition [1] -8.85% [at 5.82 µM] | activity change, negative = reduced viability [2] -0.684% [at 5.82 µM] | activity change, negative = lower viability [3] -9.02% [at 5.82 µM] | activity change, negative = inhibition [4] -2.35% [at 5.82 µM]

O=C(OCC1(COC(=O)c2cccnc2)CCCC(COC(=O)c2cccnc2)(COC(=O)c2cccnc2)C1O)c1cccnc1
inactive: Potency [1] | Potency [2] | Potency [3] | Potency [4]

C#CCN[C@@H]1CCc2ccccc21
inactive: Potency [1] | Potency [2] | Potency [3] | Potency [4]

COC(=O)c1ccccc1C(=O)c1ccc(OCCN2CCCCC2)cc1
inactive: Potency [1] | Potency [2] | Potency [3] | Potency [4]

O=C1OC2(c3ccccc31)c1cc(Br)c(O)c(Br)c1Oc1c2cc(Br)c(O)c1Br
inactive: Potency [1] | Potency [2] | Potency [3] | Potency [4]

Cc1cc(CCCOc2c(C)cc(-c3noc(C(F)(F)F)n3)cc2C)on1
inactive: Potency [1] | Potency [2] | Potency [3] | Potency [4]
